# In the library only some 17% were active in any assay of this set; here they are far more common.
# TDP1 cell noCPT: qHTS for Inhibitors of human tyrosyl-DNA phosphodiesterase 1 (TDP1): qHTS in cells in absence of CPT; DT40 Tdp1-/- hTDP1 cells, no CPT, ATP luminescence, 48 h; Potency, µM (titrated, usually from 46.2 µM), without a hit: at the highest dose activity change, negative = growth inhibition, usual class: inhibitors; hit rate 15% among 420,000; also: % is scaled to controls: 0 for no effect and ±100 for the full control effect; nearly all actives have a fitted effect of over 55% in size
#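 DT40 Tdp1-/-;hTDP1 cells, no CPT (DMSO vehicle only), 400 cells/well; compounds pin-transferred; ≥48 hr, 37 °C; CellTiter-Glo 30 min RT dark, luminescence read.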
# HepG2 viability: HepG2 cytotoxicity, counter-screen for TGF-b inhibitors; HepG2 CAGA-GFP viability, ATP luminescence, 18 h; Potency, µM (titrated, usually from 46.1 µM), for inactives: at the top dose activity change, negative = cytotoxicity, usual class: cytotoxic; hit rate 0.76% among 410,000
#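 HepG2 CAGA-GFP cells (1000/well, DMEM with 1% FBS) received compound, then TGF-beta at 500 pg/mL final, and were incubated 18 hours at 37 degrees C. Viability was read by CellTiter-Glo luminescence. Media-only wells were set as complete cell-killing and DMSO as no toxicity.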
# TGFb inhibitor: TGF-b pathway inhibition; HepG2 CAGA-GFP TGF-b/SMAD3 reporter, GFP fluorescence, 18 h; TGF-beta stimulated, 500 pg/mL final; Potency, µM (doses to about 46.1 µM), for the others: at the highest dose activity, negative = inhibition, usual class: inhibitors; hit rate 1.2% among 410,000; AID 588855; also: % is scaled to controls: 0 for no effect and ±100 for the full control effect; nearly all actives have a fitted effect of over 65% in size
#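 TGF-beta reporter screen: HEPG2 CAGA-GFP, 1% FBS, 500 pg/mL TGF-beta final, 18 h; per-cell GFP summed per well; curves fitted and categorized by class.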
# HT1080 IDH1KD tx: toxicity to HT-1080 IDH1 knockdown cells (counter line); hit rate 2% among 360,000; HT-1080 IDH1 knockdown viability, ATP luminescence, 48 h; Potency, µM (series often up to 46.1 µM), inactives show at the highest dose activity, negative = toxicity, actives largely listed as cytotoxic; AID 686971;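 also: 0% = DMSO wells and -100% = cell-free medium wells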
#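 Using the IDH1-knockdown HT-1080 line run in the same batch and compound series as the NT line, viability after 48 h at 37 °C was determined by CellTiter-Glo luminescence and expressed as % activity.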
# HT1080NT lethal: kills 2HG-producing HT-1080-NT fibrosarcoma cells | HT-1080-NT fibrosarcoma viability, CellTiter-Glo ATP luminescence, 48 h | Potency, µM (doses to about 46.1 µM), for the others: at the top dose activity, negative = less viability, most hits filed as cytotoxic | hit rate 1.6% among 360,000;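 also: NT is the 2HG producing partner of a matched IDH1 knockdown line; 0% = DMSO-treated cells and -100% = media-only wells without cells; nearly all actives have a fitted effect of over 55% in size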
#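 HT-1080-NT fibrosarcoma cells (2HG-overproducing), 750 cells/well in RPMI with 5% FBS, dosed after 2 h and incubated 48 h at 37C. CellTiter-Glo luminescence normalized to DMSO and no-cell wells; concentration-response curves fitted and classed.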
# DT40 TDP1 CPT: growth inhibition of DT40 Tdp1-/-;hTDP1 cells with camptothecin (screen for TDP1 inhibitors). chicken DT40 Tdp1-/-;hTDP1 cells + 20 nM CPT, ATP luminescence, 48 h. Potency, µM (doses to about 46.2 µM), for the others: at the highest dose activity change, negative = growth inhibition, hits mostly inhibitors. hit rate 12% among 420,000; also: % is scaled to controls: 0 for no effect and ±100 for the full control effect; nearly all actives have a fitted effect of over 55% in size
#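 Cell growth measured by CellTiter-Glo luminescence after a minimum 48 h, 37 C compound exposure with 20 nM CPT in Tdp1-knockout DT40 cells stably expressing hTDP1, seeded 400/well; qHTS titration format.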
# An asterisk follows results filed as active; ? = inconclusive; . = not tested or not shown. Calls follow the shape of the dose curve; as a rule, active = well fitted curve in the direction sought with a large enough effect; inconclusive = small, poorly fitted or top-dose-only effect, or another doubt; inactive = no such curve, though single readings can be large; an effect the other way counts as inactive or inconclusive. Potency is read from the fitted curve at half-maximal effect.
SMILES,TDP1 cell noCPT,HepG2 viability,TGFb inhibitor,HT1080 IDH1KD tx,HT1080NT lethal,DT40 TDP1 CPT
COc1ccccc1-c1cc(C(=O)NCCCN2CCOCC2)no1,-17%,-14%,-1%,8%,16%,-15%
O=C(N/N=C/c1ccc(O)cc1O)c1ccc(CN2C(=O)c3cccc4cccc2c34)cc1,3.7µM*,-38%,?,?,?,4.6µM*
COc1ccc(CNC(=O)c2ccc(-c3nc(CSc4ccc(C)cc4)c(C)o3)cc2)c(OC)c1,?,-14%,-8%,.,.,8.2µM*
Cc1ccnc(NC(=O)C2CCN(S(=O)(=O)c3cccc4nsnc34)CC2)c1,-7%,-4%,19%,4%,1%,-6%
O=C(CSc1nc2c([nH]c3ccccc32)c(=O)n1-c1ccc(Cl)cc1)NC1CCCCC1,15µM*,-7%,0%,.,.,10µM*
CC1(C)Cc2c(C#N)c(N3CCN(C(=O)c4ccco4)CC3)nc(-c3ccco3)c2CS1,?,-24%,-1%,6%,4%,-30%
O=C(NCc1ccccn1)C(=O)N/N=C/c1ccccc1O,23µM*,-8%,-11%,?,-18%,?
CCOc1ccc2c(c1)c(=O)c(C(=O)c1ccc(CC)cc1)cn2CC(=O)Nc1cccc(Cl)c1,?,-1%,3%,.,.,?
O=C(O)/C=C/c1ccc(S(=O)(=O)N2CCN(CCN3C(=O)C4C5C=CC(C5)C4C3=O)CC2)cc1 (configuration not stated),-8%,1%,4%,2%,3%,-1%
COCc1cc(/C=N\NC(=O)Cc2ccc(OC)cc2)ccc1OC,-10%,28%,22%,2%,-2%,-10%
O=C(CCl)Nc1nc(-c2ccco2)c(-c2ccco2)s1,?,9%,-20%,-25%,-8%,?
CCOc1ccccc1NC(=O)Cc1coc2ccc(C)cc12,16µM*,-10%,26%,9%,6%,?
O=c1[nH]cnc(O)c1C(c1ccc([N+](=O)[O-])cc1)c1c(O)nc[nH]c1=O,-3%,18%,2%,-2%,-5%,-13%
CNc1c([N+](=O)[O-])cnn1-c1ccccn1,1%,5%,3%,21%,8%,15%
CC(=O)c1c(C)[nH]c(C(=O)OC(C)C(=O)Nc2ccc(C)c(S(=O)(=O)N3CCOCC3)c2)c1C (configuration not stated),29µM*,-10%,-12%,-15%,-8%,23µM*
CC(=O)N1CCc2cc(S(=O)(=O)NC(CC(C)C)C(=O)NCc3ccccc3Cl)ccc21 (configuration not stated),-12%,-3%,1%,.,.,-4%
c1ccc(CNc2ncnc3c2cnn3-c2ccccc2)cc1,4.6µM*,3%,15%,?,?,5.8µM*
OCCOCCNc1ncnc2nc[nH]c12,-6%,-17%,0%,-1%,0%,-2%
COc1ccc(Nc2c3c(nc4ccc(NC(=O)/C=C/c5cccc(OC)c5OC)cc24)CCCC3)cc1OC,4.6µM*,-93%,3.5µM*,.,.,2.3µM*
COc1ccc(OC)c(S(=O)(=O)N2CCc3ccccc32)c1,-30%,0%,6%,-3%,-6%,-13%
COc1ccccc1-c1cc(NCc2cccc(C)c2)ncn1,18µM*,.,.,.,.,13µM*
CS(=O)(=O)Nc1ccccc1C(=O)c1ccccc1,-26%,-11%,-5%,0%,-2%,?
CC1(C)C2CC[C@]3(C)C(CC=C4[C@@H]5C[C@@](C)(CO)[C@@H](O)C[C@]56C[C@@H](OC6=O)[C@]43C)[C@@]2(C)CC[C@@H]1O (some centres not stated),1%,2%,0%,9%,8%,14%
CC1C(=O)N(Cc2cn(Cc3ccco3)nn2)CCS(=O)(=O)N1Cc1ccc(-c2ccccc2)cc1 (configuration not stated),18µM*,-27%,?,-13%,-22%,?
CC(=O)c1ccc(NC(=O)C2CCN(S(=O)(=O)c3cccs3)CC2)cc1,?,-25%,?,-5%,0%,?
SMILES,TDP1 cell noCPT,HepG2 viability,TGFb inhibitor,HT1080 IDH1KD tx,HT1080NT lethal,DT40 TDP1 CPT
O=C(CNc1ccccc1F)Nc1cc(S(=O)(=O)N2CCCCC2)ccc1Cl,-27%,-29%,-11%,-1%,-14%,-30%
COc1ccc2oc(C(=O)OCC(=O)NC(C)c3ccccc3)c(C)c2c1 (configuration not stated),2%,0%,0%,-26%,-2%,-11%
Cc1cc(S(=O)(=O)N2CCN(c3ccccc3F)CC2)ccc1-n1cnnn1,?,-13%,-2%,-2%,2%,?
Cc1onc(-c2c(F)cccc2Cl)c1C(=O)OCC(=O)NC(=O)NCC(C)C,7.3µM*,1%,16%,-17%,-25%,-23%
O=C1NC[C@H](CCCCN2C[C@H](Cc3ccccc3)N(CCC3CCCCC3)C(=O)C2=O)N(Cc2ccccc2)C1=O,?,.,.,14%,21%,?
CCCCc1cc(=O)oc2cc(O)ccc12,?,-6%,-1%,-13%,-14%,-17%
COc1ccc(/C=N/N=C/c2ccc(OC)c(OC)c2)cc1OC,-23%,10%,-4%,0%,8%,-13%
COc1ccc(NC(=O)c2cccc(N3C(=O)C4CCC(C)CC4C3=O)c2)c(OC)c1 (configuration not stated),?,3%,7%,8%,0%,-8%
CCCCCNC(=O)c1ccc2c(=O)n(CCCN3CCCC3=O)c(=S)[nH]c2c1,?,-49%,?,3%,-1%,5%
CN(c1ccccc1)S(=O)(=O)c1ccc(C(=O)NCC(c2ccco2)N2CCCCC2)cc1 (configuration not stated),15µM*,-16%,-5%,1%,14%,?
Cc1nc2cc(NS(=O)(=O)c3c(C)c(C)cc(C)c3C)ccc2s1,11µM*,-37%,?,13µM*,13µM*,20µM*
O=C(Cn1c(=O)n(Cc2ccco2)c(=O)c2c3c(sc21)CCCCC3)c1ccccc1,15µM*,-10%,-21%,-16%,-12%,15µM*
CCOc1ccc(C(=O)Nc2ccc(N3CCN(C)CC3)cc2)cc1Br,29µM*,-8%,0%,?,-29%,?
Cc1coc2cc3oc(=O)c(CC(=O)NCc4cccc(Cl)c4)c(C)c3cc12,21µM*,-40%,?,.,.,?
CCc1nc(N2CCN(C(C)=O)CC2)c(C#N)c2c1COC(C)(C)C2,-27%,169%,11%,2%,15%,-13%
COC(=O)N1c2ccccc2C=Cc2ccccc21,21µM*,13%,0%,?,?,?

# Source: PubChem BioAssay (National Center for Advancing Translational Sciences (NCATS))
